An excerpt weighted towards active compounds, which were near 6.1% of everything screened.
DRD3 antagonist – antagonists of human D3 dopamine receptor. 360,000 compounds, 2.5% hits. D3R cells, DiscoveRx beta-arrestin luminescence, antagonist mode; hits give low values. P35462. max response, negative = inhibition, %; in the data active = max response below about -50%; also: % is scaled to controls: 0 for no effect and ±100 for the full control effect
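Cells plated overnight at 1500 cells/well, then exposed to library compounds with dopamine controls for 90 minutes at 37 degrees C. DiscoveRx reagent added for 30–60 minutes at room temperature; luminescence read, quantitative HTS format.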
D1 agonist – human D1 receptor agonism; activation, % at 2 µM; P21728; 360,000 compounds, 1% hits; HEK293 T-REx D1 cells, calcium flux, agonist mode; AID 504660; in the data active = activation above about 30%; also: 0% is about no effect
Target sequence (P21728 whole entry, looked up): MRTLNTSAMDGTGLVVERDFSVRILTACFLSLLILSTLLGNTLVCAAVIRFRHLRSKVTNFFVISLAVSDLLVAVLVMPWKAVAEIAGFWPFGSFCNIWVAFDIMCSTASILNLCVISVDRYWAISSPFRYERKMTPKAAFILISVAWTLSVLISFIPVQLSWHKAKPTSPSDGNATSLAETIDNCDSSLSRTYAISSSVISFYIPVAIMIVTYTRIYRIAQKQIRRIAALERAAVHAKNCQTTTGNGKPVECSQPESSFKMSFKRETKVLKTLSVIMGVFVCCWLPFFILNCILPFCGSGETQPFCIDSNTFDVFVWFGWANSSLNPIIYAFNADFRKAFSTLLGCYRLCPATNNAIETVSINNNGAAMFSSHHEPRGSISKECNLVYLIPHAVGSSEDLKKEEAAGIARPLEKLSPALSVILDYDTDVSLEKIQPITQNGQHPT
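Tetracycline-induced HEK293 TREx D1 cells, force-coupled to calcium signalling, were dye-loaded with a no-wash calcium kit. Compound was pin-added after a 10 s baseline. Fluorescence was read kinetically at 1 cycle/s for 180 s, with calcium rises flagged as agonism.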
DRD3 agonist – D3 dopamine receptor (human) agonism; D3R DiscoveRx beta-arrestin cells, luminescence, 90 min; max activation, %; 410,000 compounds, 0.58% hits; AID 652048; in the data active = max activation above about 30%; also: 0% is about no effect
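Cells at 1500/well, incubated overnight, then treated with pinned compounds (dopamine as control) for 90 min at 37 degrees C. DiscoveRx reagent added for 30 - 60 minutes at room temperature; luminescence read.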
D1 potentiator – potentiators of human D1 dopamine receptor. 360,000 compounds, 0.036% hits. potentiation, % at 10 µM. HEK293 TREx D1 cells, calcium flux, dopamine EC20 potentiation; in the data active = potentiation above about 30%; also: 0% is about no effect
D1 antagonist – antagonists of human D1 dopamine receptor; 360,000 compounds, 3.2% hits; activity change, negative = inhibition, % at 10 µM; AID 504652; HEK293 TREx D1 cells, calcium flux, dopamine EC80; hits give low values; in the data active = activity change below about -30%; also: % is scaled to controls: 0 for no effect and ±100 for the full control effect
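Tetracycline-induced HEK293 Trex D1 cells, force-coupled to calcium, dye-loaded; compounds added and read 180 s, then EC80 dopamine added and calcium flux tracked kinetically another 180 s.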
* hit, by the source's call.

`COc1ccc(-c2cc(C(F)(F)F)n3nc(C(=O)NCC45CC6CC(CC(C6)C4)C5)cc3n2)cc1` gave D1 agonist -1, DRD3 agonist 7, D1 potentiator -1 and D1 antagonist -1.
`COc1ccc(OC)c(S(=O)(=O)ON2C(=O)c3ccccc3C2=O)c1` gave DRD3 antagonist -97*, D1 agonist 6, DRD3 agonist -20, D1 potentiator 0 and D1 antagonist -8.
Screening Cc1cccc(NC(=O)C2(c3ccccc3)CC2(Cl)Cl)c1 (stereo unspecified) returned DRD3 antagonist 10, D1 agonist 25, DRD3 agonist -1, D1 potentiator -16 and D1 antagonist -64*.
Cc1c(Cl)ccc2c1NC(=O)[C@]21N[C@@H](Cc2ccccc2)[C@H]2C(=O)N(c3ccc(F)cc3)C(=O)[C@H]21 was read as DRD3 antagonist -10, D1 agonist 34*, DRD3 agonist 4, D1 potentiator 16 and D1 antagonist -1.
Cc1ccc(SCC(=O)NNC(=O)c2ccccc2)cc1C was read as DRD3 antagonist -70*, D1 agonist 2, DRD3 agonist -16, D1 potentiator 12 and D1 antagonist -1.
Cc1cccc(NC(=S)NC2CC3CCCC(C2)N3Cc2cccs2)c1C (stereo unspecified) was read as DRD3 antagonist -72*, D1 agonist 2, DRD3 agonist -30, D1 potentiator -10 and D1 antagonist 5.
CN1Cc2c(N3CCOCC3)nc3sc(C#N)c(N)c3c2CC1(C)C was read as DRD3 antagonist 47, D1 agonist 2, DRD3 agonist 0, D1 potentiator -1 and D1 antagonist -5.
Screening COc1cccc(CNS(=O)(=O)c2cc3c4c(c2)CCN4C(=O)CC3)c1 returned DRD3 antagonist -72*, D1 agonist 3, DRD3 agonist -29, D1 potentiator -5 and D1 antagonist 10.
O=C(NCC1CCCO1)C1CC(c2ccc(Cl)c(Cl)c2)=NO1 (stereo unspecified) was read as DRD3 antagonist -25, D1 agonist 15, DRD3 agonist 1, D1 potentiator -11 and D1 antagonist -32*.
`COc1cc2c(cc1OC)C(c1cccs1)N(C(=O)C(C)C)CC2` (stereo unspecified) gave DRD3 antagonist 22, D1 agonist -1, DRD3 agonist -11, D1 potentiator -11 and D1 antagonist -78*.
Cc1nc(-c2ccc(Cl)cc2)sc1CCNC(=O)C(=O)Nc1ccc2c(c1)OCCO2 was read as D1 agonist 13, DRD3 agonist 6, D1 potentiator 0 and D1 antagonist -15.
O=C(CCl)N(c1ccccc1)C1CCCCC1 was read as DRD3 antagonist -65*, D1 agonist 2, DRD3 agonist -11, D1 potentiator -8 and D1 antagonist -9.
Cc1cc(C)nc(Nc2ccccc2F)n1 was read as DRD3 antagonist 0, D1 agonist -2, DRD3 agonist -8, D1 potentiator 0 and D1 antagonist 40.
For CCOc1cccc2sc(N(CCCN(C)C)C(=O)c3ccc(S(=O)(=O)N(CC)Cc4ccccc4)cc3)nc12 the results were DRD3 antagonist -18, D1 agonist 33*, DRD3 agonist -19, D1 potentiator -2 and D1 antagonist -45*.
COc1cc(/C=N/NC(=O)c2ccc(CSc3nc4ccccc4[nH]3)cc2)cc(OC)c1OC was read as DRD3 antagonist -13, D1 agonist 11, DRD3 agonist -7, D1 potentiator -10 and D1 antagonist -33*.
Screening O=Cc1ccccc1C=O returned DRD3 agonist -7.
For Cc1ccc2cc(CN(C(=O)c3cccc(Cl)c3)c3ccccc3)c(=O)[nH]c2c1 the results were D1 agonist 4, DRD3 agonist -1, D1 potentiator 7 and D1 antagonist 4.
`Cc1ccc(CNC(=O)c2cccn2-c2nnc(N3CCCCC3)s2)cc1` gave D1 agonist 4, DRD3 agonist -10, D1 potentiator 3 and D1 antagonist -1.
Screening C=CCOc1ccccc1CN1CCC(Oc2cc(C(=O)NC3CC3)ccc2OC)CC1 returned DRD3 antagonist -4, D1 agonist 1, DRD3 agonist -5, D1 potentiator -9 and D1 antagonist -74*.
`COc1ccc(-c2csc(N(CCCN(C)C)C(=O)c3ccccc3C)n2)cc1` gave DRD3 antagonist -10, D1 agonist 33*, DRD3 agonist -25, D1 potentiator -11 and D1 antagonist -54*.
